# Bioassay records deposited in PubChem by National Center for Advancing Translational Sciences (NCATS).
# Only some compounds are listed: those with a hit (about 7.5% of all), similar ones and a draw of the others.
# SMN2 splice enh – SMN2 splice variant enhancement. Potency, µM (series often up to 46.1 µM), without a hit: at the top dose activity change, positive = activation, most hits filed as activators. AID 1458. HEK293 SMN2-luciferase splicing reporter, luminescence, 30-36 h. actives 2.8% (n = 210,000); further: % of control where 0% means no effect; nearly all actives have a fitted effect of over 55% in size
#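 HEK293 cells carry an SMN2 minigene-luciferase reporter in which exon 7 inclusion puts luciferase in frame. Cells were seeded at 2000 cells/well, attached for 10-12 hours, then exposed to compounds for 30-36 hours at 37C before ONE-Glo luminescence.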
# Luc counter – Kinase-Glo luciferase inhibition (counter-screen); Q27757; Kinase-Glo luciferase, ATP luminescence, 8 min; Potency, µM (doses to about 38.3 µM), inactives show top-dose activity change, negative = inhibition, most hits filed as inhibitors; actives 0.28% (n = 200,000); AID 1379; further: on the % scale 0 is the no-effect control and ±100 the full control effect; nearly all actives have a fitted effect of over 60% in size
#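 Luminescence was the read-out, taken after 8-minute incubation at ambient temperature. Luciferase turned over luciferin with 10 uM ATP in imidazole pH 7.2 buffer containing KCl, MgCl2, Tween 20 and BSA.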
# ELG1 genotox – genotoxicity induction in ELG1-luciferase HEK293T cells | AID 504466 | HEK293T ELG1-luciferase reporter, luminescence, 16 h | Potency, µM (titrated, usually from 46 µM), without a hit: at the top dose activity change, positive = activation, usual class: activators | actives 1.3% (n = 330,000); further: % of control where 0% means no effect; nearly all actives have a fitted effect of over 60% in size
#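 DMSO vehicle served as control against compound-treated ELG1-luciferase HEK293T cells; exposure lasted 16 hr at 37 °C and 5% CO2, followed by ONE-Glo luminescence detection after 30 min.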
# NPC1 prom act – activators of NPC1 promoter | Potency, µM (titrated, usually from 9.22 µM), for inactives: at the highest dose activation, most hits filed as activators | Huh7 NPC1 promoter luciferase reporter, 24 h | actives 2.4% (n = 320,000); further: % of control where 0% means no effect; nearly all actives have a fitted effect of over 60% in size
#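 Stable NPC1-promoter luciferase Huh7 line; cpd (DMSO) 24 h, 37 °C, 5% CO2; Amplite luciferase reagent 10 min RT; luminescence readout. qHTS format.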
# Rab9 promoter act – Rab9 promoter activation | actives 2.8% (n = 320,000) | Potency, µM (doses to about 9.22 µM), for inactives: top-dose activation, negative = inhibition, hits mostly activators | Huh7 Rab9 promoter-luciferase reporter, luminescence, 24 h; further: % of control where 0% means no effect; nearly all actives have a fitted effect of over 60% in size
#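 Luminescence from Amplite-detected luciferase (10 minutes, ambient) reports Rab9 promoter activation. Before that, stable Rab9-luciferase Huh7 cells (1500/well, reduced-serum OP-MEM I plus 10% FBS) were exposed to compound for 24 hours at 37C.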
# FLuc counter – counter-screen for miR-21 project: firefly luciferase inhibitors or activators | AID 588342 | purified FLuc, Km substrates, luminescence inhibition | P08659 | actives 6.9% (n = 360,000) | Potency, µM (highest dose often 57.5 µM), inactives show at the top dose activity change, negative = inhibition, actives largely listed as inhibitors;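 further: plate controls were vehicle for no effect and reference inhibitor for full effect; nearly all actives have a fitted effect of over 55% in size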
# Target sequence (P08659 whole entry, looked up): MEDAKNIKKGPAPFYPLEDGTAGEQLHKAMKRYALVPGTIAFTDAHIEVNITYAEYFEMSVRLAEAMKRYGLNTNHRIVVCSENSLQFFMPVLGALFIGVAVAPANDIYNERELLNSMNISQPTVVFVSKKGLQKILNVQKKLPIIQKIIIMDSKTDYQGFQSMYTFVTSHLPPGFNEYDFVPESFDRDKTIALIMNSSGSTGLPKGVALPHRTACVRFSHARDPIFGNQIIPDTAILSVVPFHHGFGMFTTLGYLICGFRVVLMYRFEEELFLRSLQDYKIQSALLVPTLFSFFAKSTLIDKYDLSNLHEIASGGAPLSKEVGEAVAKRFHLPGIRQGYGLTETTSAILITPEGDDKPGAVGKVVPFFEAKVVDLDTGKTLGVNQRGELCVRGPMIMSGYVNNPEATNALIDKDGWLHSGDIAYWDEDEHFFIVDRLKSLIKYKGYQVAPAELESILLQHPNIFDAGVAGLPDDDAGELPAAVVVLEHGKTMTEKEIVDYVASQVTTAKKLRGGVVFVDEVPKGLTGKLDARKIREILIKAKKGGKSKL
#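 Biochemical qHTS of compounds, final roughly 60 µM downward over six points, against 10 nM purified firefly luciferase using Km concentrations of substrates (10 uM D-luciferin, 10 uM ATP) in Tris acetate pH 7.5 buffer; luminescence output.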
# An asterisk follows results filed as active; ? = inconclusive; nt = no result given; [ ] = remark or other dose. The call rests on the fitted dose curve; in most records, active means well fitted curve in the direction sought with a large enough effect; inconclusive means small, poorly fitted or top-dose-only effect, or another doubt; inactive means no such curve, though single readings can be large; an effect the other way counts as inactive or inconclusive. Potency means the concentration at half of the fitted maximal effect.
SMILES,SMN2 splice enh,Luc counter,ELG1 genotox,NPC1 prom act,Rab9 promoter act,FLuc counter
COCCCN1C(=O)C(=O)/C(=C(/O)c2ccc(S(=O)(=O)N3CCOCC3)cc2)C1c1cccc(Cl)c1 (stereo not given),nt,nt,-1.3%,-5.8%,-3.2%,2.0%
Cc1ccccc1OCC(=O)Nn1c(COc2ccccc2)nc2ccccc2c1=O,0.3%,-4.3%,8.2%,0.3%,-2.2%,26.9µM*
Cc1ccccc1Cn1cc(NC(=O)c2cc(-c3ccc(Cl)cc3)on2)cn1,-2.6%,nt,nt,nt,nt,6.1%
Clc1ccc(C2=NNC(=NCC3CCCO3)SC2)cc1 (stereo not given),11.2µM*,4.8%,20.1%,3.16µM*,?,12µM*
Nc1ncnc2c1ncn2[C@H]1O[C@@H](C(=O)OCCO)[C@@H](O)[C@H]1O,-2.7%[9.22 µM],-1.7%[7.66 µM],nt,nt,nt,nt
CCOc1ccc(OCC)c(NC(=O)c2cc(CN3CCOCC3)on2)c1,nt,nt,nt,nt,nt,3.8%
CNC(C)C#Cc1ccc2c(=O)c3c(OC)cccc3oc2c1 (stereo not given),nt,nt,?,?,?,23.9µM*
CCOc1ccc(C(=O)Nc2cccc(-c3ccc(N4CCOCC4)nn3)c2)cc1OCC,nt,nt,3.0%,?,3.98µM*,1.2µM*
CCCCOC(=O)CSc1nnc(-c2ccc(C)cc2)o1,4.4%,nt,nt,nt,nt,?
Cc1sc(-n2c(C)cc(/C=C3\SC(=S)NC3=O)c2C)c(C#N)c1C,3.4%,-5.7%,1.4%,-0.9%,?,13.5µM*
Cc1ccc(-c2cn3ccc(C)cc3n2)cc1,0.251µM*,nt,nt,nt,nt,0.151µM*
CCCCN(C)C(=O)c1nc2ccccn2c1CN1CCC[C@H]1CO,nt,nt,-0.8%,-5.1%,-7.9%,5.8%
O=C(Oc1ccc(F)cc1)c1nc(SCc2ccc(F)cc2)ncc1Cl,3.2%,nt,nt,nt,nt,2.0%
Fc1ccc(-c2nc3n(c2-c2ccncc2)CCS3)cc1,-39.2%,1.7%,nt,nt,nt,nt
Cc1ccc(O)c(NC(=O)c2ccc3c(c2)C(=O)N(CC(C)C)C3=O)c1,nt,nt,?,2.82µM*,?,2.39µM*
CNc1ccc(/C=C(\C#N)c2ccccn2)cc1[N+](=O)[O-],10µM*,-3.1%,10.3µM*,2.82µM*,1.26µM*,-18.9%
CCOC(=O)CSc1nc2nc(C)cc(C)n2n1,8.5%,2.0%,-4.7%,-5.0%,1.6%,0.4%
CCOC(=O)C1CCN(C(=O)/C=C/c2ccccc2)CC1,11.2µM*,-1.6%,13.8%,1.41µM*,1.12µM*,23.9µM*
Cc1ccc(CNC(=O)CN(c2ccc(Cl)cc2Cl)S(=O)(=O)c2ccccc2)cc1,-14.1%,nt,nt,nt,nt,-12.6%
CC(=O)c1ccc(NC(=O)CSc2nc3c(=O)n(C)c(=O)n(C)c3n2C)cc1,nt,nt,nt,nt,nt,2.0%
COc1ccc(NC(=O)c2cccs2)c([N+](=O)[O-])c1,20.3%,-6.2%,?,?,3.98µM*,?
COc1ccc2oc(C(=O)Nc3nc(C)cs3)c(C)c2c1,nt,nt,?,2.51µM*,5.62µM*,0.601µM*
COC(=O)CSc1nc2ccc(NC(=O)c3ccccc3C(=O)N3CCOCC3)cc2s1,nt,nt,1.3%,-1.4%,1.2%,-4.5%
O=[N+]([O-])c1ccccc1-c1ccc(C(=S)N2CCCCC2)o1,nt,nt,?,2µM*,3.16µM*,8.49µM*
CCc1ccc(NC(=O)c2cnc3n(c2=O)CCS3)cc1,26.1%,-2.6%,9.2µM*,28.9%,3.98µM*,9.53µM*
SMILES,SMN2 splice enh,Luc counter,ELG1 genotox,NPC1 prom act,Rab9 promoter act,FLuc counter
CCCN(C(=O)c1ccco1)c1nnc(-c2ccccc2C)s1,nt,-3.2%,?,21.3%,?,12µM*
Cc1c(C(=O)NC2CCOC2)oc2c(F)cccc12 (stereo not given),nt,nt,18.3%[9.26 µM],2.24µM*,2.51µM*,10.7µM*
CCc1ccc(C(=O)COC(=O)c2ccccc2OC)cc1,nt,nt,?,2.24µM*,3.16µM*,0.477µM*
O=C(/C=C/c1cccs1)NC(=S)NNC(=O)c1ccccc1O,-69.9%,2.0%,-8.4%,-36.1%,-41.2%,?
CCOc1ccc(C2=Nc3ccccc3C(c3ccc(N4CCOCC4)cc3)=NN2)cc1,?,-6.4%,9.5%,?,2.82µM*,?
CC(C)(C)c1cc(NCCCn2ccnc2)n2ncc(-c3ccccc3)c2n1,nt,nt,?,2µM*,2.24µM*,5.36µM*
COc1cccc(-c2cc(C(=O)N3CCCCC3C)no2)c1 (stereo not given),17.8µM*,1.8%,9.2µM*,1.58µM*,2.24µM*,8.49µM*
COc1ccc(Cn2c(CNS(=O)(=O)c3ccc(Cl)s3)nc3cccnc32)cc1,nt,nt,nt,nt,nt,-16.1%
CC(=O)Nc1ccc2[nH]c3ccccc3c2c1,nt,nt,0.8%,3.4%,20.9%,19µM*
CC(=O)c1ccc(OCc2cc(C(=O)N3CCCCCCC3)no2)cc1,nt,nt,-6.2%,13.6%,28.1%,?
Cc1nn(C)c(C)c1CN(C(=O)C1CCC(=O)N(C2CCCCCC2)C1)C(C)C (stereo not given),nt,nt,?,-0.4%,13.9%,-18.4%
CC(=O)N1CCN(c2ccc(Nc3ncnc4c3oc3ccccc34)cc2)CC1,-43.1%,-4.1%,-10.1%,18.5%,12.6%,23.9µM*
Cc1ccc(NC(=O)C(=O)NCC(c2cccnc2)N2CCN(Cc3ccccc3)CC2)cc1C (stereo not given),nt,nt,nt,nt,nt,-9.9%
O=C(CN1C(=O)NC2(CCCCCCC2)C1=O)Nc1cccc(Br)c1,nt,nt,-2.0%,nt,nt,nt
COC(=O)/C(=C\C(=O)c1ccccc1)Nc1ccc(OC)cc1,nt,nt,1.3%,0.3%,3.5%,?
COc1ccccc1NC(=O)C1=C(C)Nc2c(C(=O)Nc3cccc(C)c3)cnn2C1c1ccccc1Cl (stereo not given),nt,nt,nt,nt,nt,-1.8%
CCOc1ccc(-c2nc3ccccc3c(=O)o2)cc1,15.8µM*,-23.1%,?,3.55µM*,1.41µM*,0.426µM*
COc1ccc(OC)c(-c2csc(NC(=O)Cc3ccccc3OC)n2)c1,nt,nt,5.7%,0.0%,-0.3%,9.53µM*
O=C(Nc1ccon1)c1ccc(Br)s1,nt,nt,-3.6%,12.1%,9.3%,-11.5%
CC1CCC(NC(=O)C2COc3ccccc3O2)CC1 (stereo not given),nt,nt,14.6µM*,17.5%,20.0%,-4.8%
Cc1ccc(C(=O)CSc2nnc(N)s2)c(C)c1,15.8µM*,-0.6%,14.6µM*,3.16µM*,2.51µM*,16.9µM*
COc1ccc(NC(=O)COC(=O)Cn2nnc3ccccc32)cc1,-2.1%,-0.9%,0.2%,-2.9%,0.4%,-10.0%
